Test results taken from PubChem BioAssay (NCI).
About 83,000 compounds went through this panel and 20% of them were active in at least one assay; those are over-represented in the sample as a whole.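 Interpretation: 100, growth as untreated; towards 0, rising growth inhibition; 0, no net growth; 0 to -100, cell death. Compounds scoring below 10 were considered active.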 Calls of active or inactive are those of the source.

Legend:
Assay in all cases: NCI-60 one-dose screen, 48 h (100 = growth as untreated, 0 = no growth, -100 = all killed)
Conditions in all cases: 10 µM unless noted
T-47D breast = system: T-47D breast
BT-549 breast = system: BT-549 breast
MDA-MB-435 melanoma = system: MDA-MB-435 melanoma
MCF7 breast = system: MCF7 breast
HCT-116 colon = system: HCT-116 colon
HCC-2998 colon = system: HCC-2998 colon
KM12 colon = system: KM12 colon

Measured: growth

CCN1C2CCC1/C(=C\c1ccc(F)cc1)C(=O)/C2=C/c1ccc(F)cc1
inactive: T-47D breast 45.8% | BT-549 breast 24.9% | MDA-MB-435 melanoma 25% | MCF7 breast 18.6% | HCC-2998 colon 65.8% | KM12 colon 17.5%
active: HCT-116 colon 7.21%

CN(Cc1cc(Br)cc(Br)c1O)Cc1cc(Br)cc(Br)c1O
inactive: T-47D breast 42.6% | BT-549 breast 57.8% | MDA-MB-435 melanoma 52.6% | MCF7 breast 17.7% | HCC-2998 colon 38.7% | KM12 colon 42.5%
active: HCT-116 colon 7.44%

Cc1ccc(C(=O)c2ccc(CC(=O)NN3C(=O)c4ccccc4C3=O)n2C)cc1
inactive: T-47D breast 98.3% | BT-549 breast 110% | MDA-MB-435 melanoma 99.6% | MCF7 breast 91.4% | HCT-116 colon 107% | HCC-2998 colon 104% | KM12 colon 102%

CN1CCN(CCOc2ccc(-c3cnc4c(-c5ccc(F)cc5)cnn4c3)cc2)CC1
inactive: T-47D breast 52.7% | BT-549 breast 82.8% | MCF7 breast 41% | HCT-116 colon 14.5% | HCC-2998 colon 71.6%
active: MDA-MB-435 melanoma -34.3% | KM12 colon 9.72%

O=C(O)c1cn(C2CC2)c2cc(N3CCN(C(=O)Nc4nc(-c5ccc(Br)cc5)cs4)CC3)c(F)cc2c1=O
inactive: T-47D breast 27.3% | HCT-116 colon 18.5% | HCC-2998 colon 35.4% | KM12 colon 11.1%
active: BT-549 breast 1.15% | MDA-MB-435 melanoma 9.05% | MCF7 breast 5.12%

O=C(Nc1ccccc1[N+](=O)[O-])c1ccc(Cl)c(Cl)c1
inactive: T-47D breast 54.9% | BT-549 breast 85.6% | MDA-MB-435 melanoma 102% | MCF7 breast 52% | HCT-116 colon 95% | HCC-2998 colon 110% | KM12 colon 96.8%

COc1cccc(/C=N/NC(=O)c2ccccc2N2CCCC2)c1O
inactive: T-47D breast 24.7% | BT-549 breast 17.8% | MDA-MB-435 melanoma 85.5% | HCC-2998 colon 51.8% | KM12 colon 46.5%
active: MCF7 breast 5.29% | HCT-116 colon 4.81%

CCOC(=O)c1c(C)nc2ccccc2c1/C=C/c1ccccc1
inactive: T-47D breast 25.7% | BT-549 breast 61.7% | MDA-MB-435 melanoma 70.2% | MCF7 breast 65.5% | HCT-116 colon 59.5% | HCC-2998 colon 87.2% | KM12 colon 71.8%

Nc1nc(N)c2c(n1)NC(c1ccc(Cl)cc1)C1CCc3ccccc3C1=N2 (stereo not drawn)
inactive: T-47D breast 52.6% | BT-549 breast 83.2% | MDA-MB-435 melanoma 44.2% | MCF7 breast 24.8% | HCT-116 colon 31.8% | HCC-2998 colon 75.6% | KM12 colon 55.4%

COc1ccc(C2=CN3CC=CC3CC2=O)cc1 (stereo not drawn)
inactive: T-47D breast 75.3% | BT-549 breast 105% | MDA-MB-435 melanoma 96.9% | MCF7 breast 93.4% | HCT-116 colon 90.3% | HCC-2998 colon 91% | KM12 colon 101%

CCNc1nc(O)c(/C=C2\C=Nc3ncccc32)s1
inactive: HCC-2998 colon 10.2%
active: T-47D breast -9.7% | BT-549 breast -50.4% | MDA-MB-435 melanoma -0.802% | MCF7 breast 3.97% | HCT-116 colon 3.99% | KM12 colon 6.24%

COc1ccc(/C=C/c2c(C(=O)/C=C/c3ccccc3)c(C)nc3ccccc23)cc1
inactive: T-47D breast 12.9% | BT-549 breast 31.4% | MCF7 breast 12.8% | HCC-2998 colon 12.3%
active: MDA-MB-435 melanoma -33% | HCT-116 colon -70.1% | KM12 colon 3.01%

COc1cc(OC)c2sc(-c3ccc(-n4cncc4-c4cc(OC)c(OC)c(OC)c4)cc3)nc2c1
inactive: T-47D breast 32.4% | BT-549 breast 45.1% | MDA-MB-435 melanoma 35.2% | MCF7 breast 49.8% | HCT-116 colon 48.6% | HCC-2998 colon 95.3% | KM12 colon 52.4%

CCOC(=O)c1c(C)nc2ccccc2c1/C=C/c1cccs1
inactive: T-47D breast 17.4% | BT-549 breast 77.4% | MDA-MB-435 melanoma 88.7% | MCF7 breast 39.5% | HCT-116 colon 61.3% | HCC-2998 colon 79.4% | KM12 colon 77.8%
